Test results published in PubChem BioAssay AID1780 (National Center for Advancing Translational Sciences (NCATS), 2009).
Active and inactive are the calls of the source. Calls follow the shape of the dose curve; as a rule, active = well fitted curve in the direction sought with a large enough effect; inactive = no such curve, though single readings can be large or run the other way.

Biological target: Pyruvate kinase PKM (Homo sapiens) (UniProt P14618)
Assay: Confirmation Concentration-Response Assay for Activators of Human Muscle isoform 1 Pyruvate Kinase
Settings: purified hPK-M1, Kinase-Glo ATP luminescence, 1 h; series mostly up to 57.5 µM
Description: Confirmatory assay NIH Chemical Genomics Center [NCGC] Matthew G. Vander Heiden, M.D., Ph.D. [Harvard Medical School, 77 Avenue Louis Pasteur, Boston, MA 02115] NCGC Assay Overview: Human pyruvate kinase […] (hPK-M1) enzyme was supplied as a highly purified (>95% pure) preparation from Harvard Medical School and assayed for its ability to generate ATP from ADP using phosphoenolpyruvate (PEP) as a substrate. ATP generation was detected in a coupled reaction by luciferase-mediated luminescence, an ATP-dependent process. Pyruvate kinase substrates, PEP and ADP, were present in the assay at Km and approximately 10-fold below Km respectively. The enzyme was assayed at an intermediate level of activity to screen for both inhibitors and activators.
NCGC Assay Protocol Summary for M1-isoform: Three uL of substrate mix (at r.t.) in assay buffer (50 mM Imidazole pH7.2, 50 mM KCl, 7 mM MgCl2, 0.01% Tween 20, 0.05% BSA) was dispensed into white solid bottom 1,536 well microtiter plates so that the final concentrations of substrates in the assay were 0.1 mM ADP and 0.5 mM PEP. 23 nL of compound were delivered by a pin tool and 1 uL of enzyme mix (final concentration of 1 nM) in assay buffer (4 degree Celsius) was added. Plates were incubated at room temperature for 1 hour. Two uL of detection mix (Kinase-Glo, Promega; at 4 degree Celsius protected from light) was added and luminescence read by a ViewLux (Perkin Elmer) at 1 second exposure/plate. Data were normalized to the uninhibited (row 31). Additionally, a no enzyme and 5-fold enzyme control was dispensed in row 32, split equally between the two conditions.

Sequence of Pyruvate kinase PKM (Homo sapiens) (P14618 whole entry, looked up, canonical isoform): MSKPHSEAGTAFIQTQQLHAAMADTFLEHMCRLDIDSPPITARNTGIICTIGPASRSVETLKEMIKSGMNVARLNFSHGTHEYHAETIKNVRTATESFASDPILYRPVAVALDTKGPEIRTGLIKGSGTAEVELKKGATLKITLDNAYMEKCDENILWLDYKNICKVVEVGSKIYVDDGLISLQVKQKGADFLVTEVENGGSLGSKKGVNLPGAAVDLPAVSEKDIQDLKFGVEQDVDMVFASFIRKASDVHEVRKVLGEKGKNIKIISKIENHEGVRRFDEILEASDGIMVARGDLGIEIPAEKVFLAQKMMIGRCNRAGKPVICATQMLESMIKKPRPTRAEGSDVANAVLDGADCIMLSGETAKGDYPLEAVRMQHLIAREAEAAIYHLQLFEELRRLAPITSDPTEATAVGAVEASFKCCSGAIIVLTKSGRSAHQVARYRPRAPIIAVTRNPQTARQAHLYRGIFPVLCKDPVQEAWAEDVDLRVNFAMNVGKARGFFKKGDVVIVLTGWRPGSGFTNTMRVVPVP

outcome, inactive:
Cc1cc2c(s1)c1cnn(Cc3ccccc3Cl)c(=O)c1n2C
Cn1c2ccsc2c2cnn(Cc3ccccc3F)c(=O)c21
O=S(=O)(c1ccc2c(c1)OCCO2)N1CCN(S(=O)(=O)c2ccccc2F)CC1
COc1ccc(Cn2ncc3c4sc(C)cc4n(C)c3c2=O)cc1F
O=S(=O)(c1ccc2c(c1)OCCO2)N1CCN(S(=O)(=O)c2c(F)ccc(O)c2F)CC1
Cn1c2cc(C#N)sc2c2cnn(Cc3ccccc3F)c(=O)c21
C[C@@H]1CN(S(=O)(=O)c2c(F)cccc2F)CCN1S(=O)(=O)c1ccc2c(c1)OCCO2
CCCc1cc(F)c(S(=O)(=O)N2CCN(S(=O)(=O)c3ccc4c(c3)OCCO4)CC2)cc1F
O=S(=O)(c1cccc(C(F)(F)F)c1)N1CCN(S(=O)(=O)c2ccc3c(c2)OCCO3)CC1
O=S(=O)(c1c(F)cccc1F)N1CCN(S(=O)(=O)c2c(F)cccc2F)CC1
O=S(=O)(c1ccc2c(c1)OCCO2)N1CCCN(S(=O)(=O)c2c(F)cccc2F)CC1
Cn1c2cc(CO)sc2c2cnn(Cc3ccccc3F)c(=O)c21
Cc1cc2c(s1)c1cnn(Cc3cccc(Cn4ncc5c6sc(C)cc6n(C)c5c4=O)c3F)c(=O)c1n2C
O=S(=O)(c1ccc(Cl)cc1)N1CCN(S(=O)(=O)c2ccc3c(c2)OCCO3)CC1
CC(=O)Nc1cc2c(s1)c1cnn(Cc3ccccc3F)c(=O)c1n2C
O=S(=O)(NCC1CN(S(=O)(=O)c2c(F)cccc2F)C1)c1ccc2c(c1)OCCO2
Cc1cc2c(s1)c1cnn(Cc3c(F)c(F)cc(F)c3F)c(=O)c1n2C
Cc1cc2c(s1)c1cnn(Cc3ccccc3F)c(=O)c1n2C(C)C
O=S(=O)(c1ccc2c(c1)OCCO2)N1CCN(S(=O)(=O)c2cccc[n+]2[O-])CC1
O=S(=O)(c1ccc2c(c1)OCCO2)N1CCN(S(=O)(=O)c2ccc3c(c2)OCCO3)CC1
Cc1cc2c(s1)c1c(C)nn(Cc3ccccc3F)c(=O)c1n2C
O=S(=O)(c1ccc2c(c1)OCCCO2)N1CCN(S(=O)(=O)c2c(F)cccc2F)CC1
COc1cc(F)c(S(=O)(=O)N2CCN(S(=O)(=O)c3ccc4c(c3)OCCO4)CC2)c(F)c1
O=S(=O)(c1c(F)cccc1F)C1CCN(S(=O)(=O)c2ccc3c(c2)OCCO3)CC1
COc1cc2c(s1)c1cnn(Cc3ccccc3F)c(=O)c1n2C
Cc1cc2c(s1)c1cnn(Cc3cccc(Cl)c3)c(=O)c1n2C
O=S(=O)(c1ccc2ccccc2c1)N1CCN(S(=O)(=O)c2c(F)cccc2F)CC1
Cc1cc2c(s1)c1cnn(Cc3ccccc3F)c(=O)c1n2C
Cc1nc2ccc(S(=O)(=O)N3CCN(S(=O)(=O)c4c(F)cccc4F)CC3)cc2s1
CSc1cc2c(s1)c1cnn(Cc3ccccc3F)c(=O)c1n2C
O=S(=O)(c1ccc2c(c1)OCCO2)N1CCN(S(=O)(=O)c2c(F)cccc2F)CC1
Cc1cc2c(s1)c1cnn(Cc3ccc(C)c(F)c3F)c(=O)c1n2C
Cc1cc2c(s1)c1cnn(Cc3ccccc3)c(=O)c1n2C
Cc1cc2c(s1)c1cnn(Cc3ccc(F)cc3F)c(=O)c1n2C
Cn1c2cc(B(O)O)sc2c2cnn(Cc3ccccc3F)c(=O)c21
O=S(=O)(NC1CCC(NS(=O)(=O)c2c(F)cccc2F)CC1)c1ccc2c(c1)OCCO2 (stereo not given)
O=C(c1c(F)cccc1F)N1CCN(S(=O)(=O)c2ccc3c(c2)OCCO3)CC1
O=S(=O)(c1ccccc1)N1CCN(S(=O)(=O)c2ccc3c(c2)OCCO3)CC1
COc1ccc(S(=O)(=O)N2CCN(S(=O)(=O)c3ccc4c(c3)OCCO4)CC2)cc1
COc1ccc(S(=O)(=O)N2CCN(S(=O)(=O)c3ccc(OC)cc3)CC2)cc1
